For orientation: inhibition means the change of the read-out against control, counted positive when it falls.

The source of these data is PubChem BioAssay.

Test [1] in a line: antimalarial activity against Dd2 strain (AID 2302;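 active = growth inhibition above 50% at the single 2 µM test dose, taken to imply half-maximal potency below 2 µM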;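 note: 0% = DMSO untreated growth and 100% = chloroquine plus artemisinin killed control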). The settings on record: P. falciparum Dd2 in RBCs, LDH growth readout, 72 h; at 2 µM; active compounds read high.
Test [2] is described as follows: human hepatoma cell viability loss – ATP luminescence, cytotoxicity control for P. falciparum antimalarial project, primary screen (AID 2303;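 active = inhibition above 50%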;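 note: 0% = DMSO wells and 100% = digitonin-killed cells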). The settings on record: HepG2 viability, 24-48 h, at 10 µM, active compounds read high.
For test [3], the target named is L-lactate dehydrogenase (Plasmodium falciparum (isolate CDC / Honduras)) (UniProt Q27743). Put plainly: PfLDH activity inhibition – cell lysate, 3D7 strain, counter-screen for P. falciparum growth inhibition project (AID 2304).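 Note: 0% = vehicle and 100% = reference inhibitor.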 The settings on record: P. falciparum 3D7 crude extract, LDH APAD/NBT absorbance; at 2 µM; active compounds read high.
The nature of test [4]: inhibition of 3D7 malaria parasite growth – strain 3D7 (AID 2306).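 Note: 0% = DMSO wells and 100% = chloroquine plus artemisinin control wells.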 The settings on record: P. falciparum 3D7 erythrocytic growth, LDH absorbance, 72 h; at 2 µM; active compounds read high.
The target of test [5] is Calcium-dependent protein kinase 1 (Plasmodium falciparum (isolate 3D7)) (UniProt P62344). Put plainly: PfCDPK1 kinase inhibitors, biochemical, TCAMS library (AID 1159585; cut-off not given, nearly all actives have IC50 up to about 0.98 µM;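 note: inhibitors leave more ATP so luminescence rises with inhibition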). The settings on record: recombinant PfCDPK1, Kinase-Glo ATP depletion luminescence.
The target of test [6] is Plasmodium falciparum protein kinase 6 (PK6, PF3D7_1337100) (UniProt Q8IDW1). Put plainly: PfPK6 kinase inhibitors, biochemical, TCAMS library (AID 1159586). The settings on record: recombinant PfPK6, Kinase-Glo ATP depletion luminescence.
In test [7] the target is Protein kinase 7 (PK7), Plasmodium falciparum 3D7 (PF3D7_0213400) (UniProt Q7YTF7). The experiment in a line: inhibition of Plasmodium PK7 catalytic activity – biochemical, TCAMS antimalarial set, Kinase-Glo luminescence (AID 1159587). The settings on record: recombinant PfPK7, Kinase-Glo ATP depletion luminescence. Background: Kinase-Glo measures the ATP left after a reaction by luminescence.

For test [8], the target named is Calcium-dependent protein kinase 4 (Plasmodium falciparum (isolate 3D7)) (UniProt Q8IBS5). The experiment in a line: PfCDPK4 kinase inhibitors, biochemical, TCAMS library (AID 1159588; cut-off not given, nearly all actives have IC50 up to about 0.91 µM). The settings on record: recombinant PfCDPK4, Kinase-Glo ATP depletion luminescence.

Unmarked numbers belong to inactive results. For some assays here: Entries with a potency or affinity are not part of this list. Activity calls are given as the source filed them. Unless noted, the rule behind the calls is not given here.

L-lactate dehydrogenase (Plasmodium falciparum (isolate CDC / Honduras)), sequence (Q27743 whole entry, looked up): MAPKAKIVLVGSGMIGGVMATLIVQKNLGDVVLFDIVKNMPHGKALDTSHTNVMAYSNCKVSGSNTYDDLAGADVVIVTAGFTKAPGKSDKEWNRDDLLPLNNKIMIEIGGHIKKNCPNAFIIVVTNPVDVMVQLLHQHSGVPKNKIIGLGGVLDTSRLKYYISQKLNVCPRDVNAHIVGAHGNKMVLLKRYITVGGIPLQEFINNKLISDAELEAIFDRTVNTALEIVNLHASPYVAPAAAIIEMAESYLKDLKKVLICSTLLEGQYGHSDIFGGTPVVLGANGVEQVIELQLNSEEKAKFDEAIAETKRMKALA
Protein kinase 7 (PK7), Plasmodium falciparum 3D7 (PF3D7_0213400), sequence (Q7YTF7 1-343): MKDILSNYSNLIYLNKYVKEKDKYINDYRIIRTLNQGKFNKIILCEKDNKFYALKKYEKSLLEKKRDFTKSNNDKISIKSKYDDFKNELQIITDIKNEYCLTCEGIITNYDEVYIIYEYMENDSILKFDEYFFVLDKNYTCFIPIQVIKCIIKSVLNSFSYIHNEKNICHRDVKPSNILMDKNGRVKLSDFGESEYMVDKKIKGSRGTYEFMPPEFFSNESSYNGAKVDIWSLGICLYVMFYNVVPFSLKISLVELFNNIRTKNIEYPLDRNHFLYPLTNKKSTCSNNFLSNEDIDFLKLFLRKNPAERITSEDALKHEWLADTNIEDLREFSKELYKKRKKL
Calcium-dependent protein kinase 1 (Plasmodium falciparum (isolate 3D7)), sequence (P62344 whole entry, looked up): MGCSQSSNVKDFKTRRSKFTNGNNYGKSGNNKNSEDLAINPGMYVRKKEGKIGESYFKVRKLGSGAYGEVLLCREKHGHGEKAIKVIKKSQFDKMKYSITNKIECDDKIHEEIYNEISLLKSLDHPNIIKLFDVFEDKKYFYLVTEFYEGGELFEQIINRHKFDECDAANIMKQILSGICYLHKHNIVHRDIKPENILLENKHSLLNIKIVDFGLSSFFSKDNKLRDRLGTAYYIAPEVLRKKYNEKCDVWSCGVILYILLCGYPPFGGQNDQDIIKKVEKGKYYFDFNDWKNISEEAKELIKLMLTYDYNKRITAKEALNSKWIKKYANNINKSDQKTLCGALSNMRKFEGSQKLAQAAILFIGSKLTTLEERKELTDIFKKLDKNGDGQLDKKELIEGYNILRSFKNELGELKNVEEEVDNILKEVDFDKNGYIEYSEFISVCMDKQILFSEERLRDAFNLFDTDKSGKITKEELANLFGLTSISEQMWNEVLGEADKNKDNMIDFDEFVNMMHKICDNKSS
Calcium-dependent protein kinase 4 (Plasmodium falciparum (isolate 3D7)), sequence (Q8IBS5 whole entry, looked up): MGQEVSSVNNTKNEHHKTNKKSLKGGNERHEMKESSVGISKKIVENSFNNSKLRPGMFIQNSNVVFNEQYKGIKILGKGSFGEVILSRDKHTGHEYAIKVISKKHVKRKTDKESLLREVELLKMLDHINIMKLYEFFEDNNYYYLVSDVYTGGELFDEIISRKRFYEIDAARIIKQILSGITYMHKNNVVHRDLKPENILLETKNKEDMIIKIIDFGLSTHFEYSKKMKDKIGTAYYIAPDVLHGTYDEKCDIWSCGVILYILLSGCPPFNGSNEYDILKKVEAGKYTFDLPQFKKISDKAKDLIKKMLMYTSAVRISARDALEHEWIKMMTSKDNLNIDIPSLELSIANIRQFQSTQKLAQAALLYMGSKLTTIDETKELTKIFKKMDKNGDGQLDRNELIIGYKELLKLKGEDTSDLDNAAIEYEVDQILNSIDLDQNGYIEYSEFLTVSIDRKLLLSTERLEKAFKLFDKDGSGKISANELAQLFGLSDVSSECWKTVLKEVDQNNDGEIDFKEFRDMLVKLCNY
Plasmodium falciparum protein kinase 6 (PK6, PF3D7_1337100), sequence (Q8IDW1 1-305): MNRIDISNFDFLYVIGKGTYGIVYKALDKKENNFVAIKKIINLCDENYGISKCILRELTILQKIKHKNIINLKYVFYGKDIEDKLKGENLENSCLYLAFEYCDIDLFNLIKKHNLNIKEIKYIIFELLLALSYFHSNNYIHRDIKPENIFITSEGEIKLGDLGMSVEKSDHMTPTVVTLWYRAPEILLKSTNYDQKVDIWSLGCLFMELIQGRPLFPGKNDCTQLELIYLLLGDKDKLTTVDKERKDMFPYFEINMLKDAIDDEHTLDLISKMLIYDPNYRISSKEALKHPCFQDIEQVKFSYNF

Regarding `O=[N+]([O-])c1ccc2c(-c3ccccc3)c(-c3ccccc3)n(O)c2c1`, the growth inhibition in test [1] is 11%; in test [4], 97% (active). In addition, the inhibition in test [2] is 8%; in test [3] it was -3%. Besides, the result in test [5], in test [6], in test [7] and in test [8] was inactive.
Regarding `CN(C)CCCOc1ccc(CN2CC[C@H](NC(=O)c3ccc(Cl)c(Cl)c3)C2)cc1Br`, the growth inhibition in test [1] was 34%; in test [4] it was 101% (active). For the same molecule, the inhibition in test [2] was 11%; in test [3], -2%. Moreover, the outcome in test [5], in test [6], in test [7] and in test [8] was inactive.
In the case of `C/C=C/C=C/C1=NCCc2cc(OCCC)ccc21`, the growth inhibition is 40% in test [1] and 87% (active) in test [4]. In addition, the inhibition in test [2] was -1%; in test [3], -4%. Also, the outcome in test [5], in test [6], in test [7] and in test [8] was inactive.
Take `CN(C)[C@@H]1C(=O)C(C(N)=O)=C(O)[C@@]2(O)C(=O)C3=C(O)c4c(O)ccc(C#Cc5ccccn5)c4C[C@H]3C[C@@H]12`: the growth inhibition in test [1] is 75% (active); in test [4], 92% (active). Besides, the inhibition in test [2] is 17%; in test [3], -6%. For the same molecule, the outcome in test [5], in test [6], in test [7] and in test [8] was inactive.
Regarding `CN1CCN(c2cc(-c3cccnc3)nc(-c3ccncc3)n2)CC1`, the growth inhibition was 89% (active) in test [1] and 100% (active) in test [4]. Moreover, the inhibition was 11% in test [2] and 1% in test [3]. Further, the result in test [5], in test [6], in test [7] and in test [8] was inactive.
`Cc1cccc2[nH]c(-c3ccc(-c4ccc(NC(=O)Nc5ccsc5)cc4)cc3)nc12`: the growth inhibition is 70% (active) in test [1] and 101% (active) in test [4]. Moreover, the inhibition is 49% in test [2] and 5% in test [3]. The result in test [5], in test [6], in test [7] and in test [8] was inactive.
In the case of `Cc1noc(C)c1-c1cccc(CNCc2ccc(-c3ccc(-c4nc5ccc(C(F)(F)F)cc5[nH]4)s3)cc2)c1`, the growth inhibition in test [1] was 99% (active); in test [4] it was 102% (active). For the same molecule, the inhibition was 54% (active) in test [2] and 3% in test [3]. The result in test [5], in test [6], in test [7] and in test [8] was inactive.
For `CN1CCN(C(C(=O)NCc2cc(Cl)cc(Cl)c2)c2ccccc2-c2ccsc2)CC1` (configuration not stated), the growth inhibition in test [1] is 80% (active); in test [4], 95% (active). Moreover, the inhibition is 11% in test [2] and 2% in test [3]. For the same molecule, the result in test [5], in test [6], in test [7] and in test [8] was inactive.
Regarding `Cc1cccc2[nH]c(-c3cccc(-c4ccc(NC(=O)Nc5ccc6c(c5)OCO6)cc4)c3)nc12`, the values for the growth inhibition in test [1] and in test [4] were 86% (active) and 101% (active), respectively. Further, the inhibition in test [2] is 80% (active); in test [3], -3%. Further, the result in test [5], in test [6], in test [7] and in test [8] was inactive.
For the molecule `Cc1cc(CN2CCC(N3CC(c4ccccc4)(c4ccccc4)OC3=O)C2)ccc1O` (configuration not stated), the results for the growth inhibition in test [1] and in test [4] were 68% (active) and 96% (active), respectively. Besides, the inhibition in test [2] was -3%; in test [3], 1%. Also, the result in test [5], in test [6], in test [7] and in test [8] was inactive.
As to `CN1CCN(CC(=O)Nc2cccc(-c3ccc(-c4nc5ccc(F)cc5[nH]4)s3)c2)CC1`, the growth inhibition is 94% (active) in test [1] and 101% (active) in test [4]. Further, the inhibition is 71% (active) in test [2] and -4% in test [3]. The outcome in test [5], in test [6], in test [7] and in test [8] was inactive.
As to `O=C(Nc1cccc(C(F)(F)F)c1)c1ccc(S(=O)(=O)NC2CCN(CC3CCCCC3)C2)cc1` (configuration not stated), the growth inhibition is -3% in test [1] and 92% (active) in test [4]. For the same molecule, the inhibition was 16% in test [2] and -4% in test [3]. The result in test [5], in test [6], in test [7] and in test [8] was inactive.
As to `C=C[C@]1(C)C[C@@H](OC(=O)NC(=O)CCCS(=O)(=O)c2nnc(C)s2)[C@]2(C)[C@H](C)CC[C@]3(CCC(=O)[C@H]32)[C@@H](C)[C@@H]1O`, the growth inhibition in test [1] is 97% (active); in test [4], 94% (active). The inhibition in test [2] is -9%; in test [3], -7%. The outcome in test [5], in test [6], in test [7] and in test [8] was inactive.
Consider `Cc1cc(C(F)(F)F)cc(-n2ncc(-c3ccc(C(=O)NCc4ccccc4N)cc3)c2N)n1`, for which the growth inhibition was 89% (active) in test [1] and 99% (active) in test [4]. In addition, the inhibition was 10% in test [2] and 3% in test [3]. For the same molecule, the result in test [5], in test [6], in test [7] and in test [8] was inactive.
With `COc1ccccc1NC(=S)N/N=C/c1ccc(O)cc1O`, the growth inhibition in test [1] was 80% (active); in test [4], 89% (active). Further, the inhibition is 35% in test [2] and -5% in test [3]. In addition, the outcome in test [5], in test [6], in test [7] and in test [8] was inactive.
Regarding `COCCNC(=O)C(CNC(=O)c1ccc2c(c1)OCO2)NC(=O)c1ccc(-c2ccccc2)cc1` (configuration not stated), the growth inhibition in test [1] was 3%; in test [4], 90% (active). Moreover, the results for the inhibition in test [2] and in test [3] were 14% and 1%, respectively. For the same molecule, the result in test [5], in test [6], in test [7] and in test [8] was inactive.
Consider `Cc1[nH]c(C)c(-c2ccc(Nc3ccc(C(F)(F)F)cn3)cc2)c(=O)c1Br`, for which the growth inhibition in test [1] was 98% (active); in test [4], 99% (active). Besides, the results for the inhibition in test [2] and in test [3] were 30% and -2%, respectively. The result in test [5], in test [6], in test [7] and in test [8] was inactive.
For `Cc1cc(Cl)ccc1OC(C)C(=O)N1CCc2ccccc21` (configuration not stated), the growth inhibition in test [1] is 78% (active); in test [4], 94% (active). In addition, the inhibition in test [2] is 8%; in test [3], -2%. The result in test [5], in test [6], in test [7] and in test [8] was inactive.
As for `CC(C)(NCc1ccc(OC(F)(F)F)cc1)c1nc(-c2ccc(Cl)c(O)c2)c(-c2ccncc2)[nH]1`, the growth inhibition in test [1] was 32%; in test [4], 94% (active). Moreover, the inhibition in test [2] was 65% (active); in test [3], -8%. Besides, the outcome in test [5], in test [6], in test [7] and in test [8] was inactive.
